# From PubChem
# Sampled rows, rich in hits. Any-hit rate of the full collection: about 1.5%.
# BLM helicase inh = Bloom syndrome helicase (human) inhibition | Potency, µM (top dose mostly 56.1 µM), without a hit: at the top dose activity change, negative = inhibition, actives largely listed as inhibitors | AID 2528 | recombinant BLM DNA unwinding, fluorescence dequenching | actives 0.2% (n = 350,000) | P54132;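 further: potency means the concentration at half of the fitted maximal effect; plate controls were vehicle for no effect and no enzyme for full effect; nearly all actives have a fitted effect of over 35% in size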
# PI5P4K alpha inh = inhibitors of human PI5P4K alpha; actives 1.2% (n = 330,000); PI5P4Kalpha enzyme, ADP-Glo luminescence, 60 min; active compounds read low; P48426; AID 652105; max response, %; active means max response of -50% or lower; inconclusive means between -30% and -50%; inactive means -30% or higher; further: value at the top dose of about 77 µM
#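 Single end-point luminescence (ADP-Glo) quantified ADP from PI5P4Kalpha turnover; ATP 5 microM final, 1 h at RT, 0.1% CHAPS and 0.28 mM EGTA in HEPES pH 7.4.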
# WRN helicase inh = blocks human WRN helicase. Q14191. WRN helicase unwinding, fluorescent forked duplex, kinetic. Potency, µM (top dose mostly 114 µM), inactives show at the highest dose activity change, negative = inhibition, most hits filed as inhibitors. actives 0.46% (n = 360,000). AID 651768; further: potency means the concentration at half of the fitted maximal effect; nearly all actives have a fitted effect of over 55% in size
#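 Fluorescence dequenching readout, ex 525 nm/em 598 nm, kinetic mode: forked duplex DNA (100 nM final) with adjacent fluorophore and quencher unwound by WRN (20 nM final) with 2 mM ATP. Compound preincubation 15 min, room temperature.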
# FEN1 inhibitor = inhibitors of human flap endonuclease 1; P39748; Potency, µM (top dose mostly 114 µM), for the others: at the top dose activity change, negative = inhibition, most hits filed as inhibitors; AID 588795; Recombinant FEN1 flap cleavage, fluorescence, 15 min; actives 0.35% (n = 390,000); further: potency means the concentration at half of the fitted maximal effect; nearly all actives have a fitted effect of over 65% in size
#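 Steps: FEN1 (10 nM) dispensed; compound added by pin tool; 15 min at room temperature; substrate added to 50 nM final; reads at 0 min and 15 min; data normalized and fitted (four-parameter Hill).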
# APE1 inh = APE1 (human) endonuclease inhibition; P27695; recombinant APE1, TAMRA/BHQ-2 abasic DNA cleavage fluorescence; Potency, µM (top dose mostly 65.8 µM), for the others: at the top dose activity change, negative = inhibition, actives largely listed as inhibitors; actives 0.35% (n = 350,000);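 further: potency means the concentration at half of the fitted maximal effect; plate controls were vehicle for no effect and reference inhibitor for full effect; nearly all actives have a fitted effect of over 55% in size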
#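 Step 1: APE1 (0.75 nM) with compound, 15 min RT. Step 2: add 50 nM fluorophore/quencher THF duplex. Step 3: three fluorescence reads 60 s apart (525/598 nm); read 3 minus read 1 = reaction progress.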
# RECQ1 inh = inhibitors of human RECQ1 DNA helicase | P46063 | RECQ1 DNA unwinding, red fluorescence kinetic read | Potency, µM (series often up to 57.3 µM), for the others: top-dose activity, negative = inhibition, hits mostly inhibitors | actives 0.54% (n = 240,000);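 further: potency means the concentration at half of the fitted maximal effect; plate controls were vehicle for no effect and no enzyme for full effect; nearly all actives have a fitted effect of over 30% in size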
# Target sequence (P46063 whole entry, looked up): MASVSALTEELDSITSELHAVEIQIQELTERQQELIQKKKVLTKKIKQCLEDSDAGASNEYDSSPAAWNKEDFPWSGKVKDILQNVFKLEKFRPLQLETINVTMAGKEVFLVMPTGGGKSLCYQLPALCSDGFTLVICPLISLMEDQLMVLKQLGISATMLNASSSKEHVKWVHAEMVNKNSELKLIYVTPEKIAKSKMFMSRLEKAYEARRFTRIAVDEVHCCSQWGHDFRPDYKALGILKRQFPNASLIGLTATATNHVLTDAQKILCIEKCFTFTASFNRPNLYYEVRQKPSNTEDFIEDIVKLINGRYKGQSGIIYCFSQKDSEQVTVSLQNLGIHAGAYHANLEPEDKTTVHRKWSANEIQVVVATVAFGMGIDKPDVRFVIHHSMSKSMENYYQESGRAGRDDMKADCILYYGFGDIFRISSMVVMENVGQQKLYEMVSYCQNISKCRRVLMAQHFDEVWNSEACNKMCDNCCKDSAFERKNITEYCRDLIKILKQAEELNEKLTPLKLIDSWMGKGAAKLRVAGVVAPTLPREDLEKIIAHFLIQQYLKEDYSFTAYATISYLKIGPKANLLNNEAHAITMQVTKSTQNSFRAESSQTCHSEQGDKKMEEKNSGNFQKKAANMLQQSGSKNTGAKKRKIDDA
#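 50 nM RECQ1T1 preincubated 15 min with compound in Tris pH 8.0 buffer with MgCl2, DTT, Tween-20 and 2.5 ug/ml poly(dI-dC); started with 200 nM TAMRA/BHQ-2 forked duplex and 2 mM ATP. Unwinding read as fluorescence (525/598 nm), two reads 2 h apart.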
# * hit, by the source's call; i = inactive; ? = inconclusive; . = not tested or not shown; [ ] = remark or other dose. Unless noted, the call rests on the fitted dose curve; in most records, active means well fitted curve in the direction sought with a large enough effect; inconclusive means small, poorly fitted or top-dose-only effect, or another doubt; inactive means no such curve, though single readings can be large; an effect the other way counts as inactive or inconclusive. Unless noted, on the % scale 0 is the no-effect control and ±100 the full control effect.
SMILES,BLM helicase inh,PI5P4K alpha inh,WRN helicase inh,FEN1 inhibitor,APE1 inh,RECQ1 inh
O=C1C(c2ccccc2)=[N+]([O-])c2ccccc21,.,-5.9,70.8µM*,?,1.2%,.
O=[N+]([O-])c1cc(Br)cc(C=Nc2ccc3c(c2)OCO3)c1O,14.1µM*,-51.1*,-28.5%,?,-5.5%,?
Cc1nn(-c2ccc([N+](=O)[O-])cc2)c2c1C(c1cccc(Br)c1)N1C(=N2)C(=O)Nc2ccccc21 (configuration not stated),-1.0%,1.4,1.2%,0.3%,4.3%,-1.7%
CC(C)(C)C(=O)c1sc2nc(-c3cccs3)cc(C(F)(F)F)c2c1N,-13.1%,.,100µM*,11.4%,-0.3%,-8.9%
O=C1NC(=S)S/C1=C\c1ccc(SCc2ccccc2)o1,-1.3%,-77.0*,?,79.4µM*,?,?
O=C(O)c1cc(N=Nc2c(O)[nH]c3ccc([N+](=O)[O-])cc23)ccc1Cl,-4.5%,-73.1*,?,-3.3%,?,.
CCC(=O)N1CCc2cc(Br)cc(S(=O)(=O)N3CCCC(C(=O)NCc4ccccc4)C3)c21 (configuration not stated),-5.3%,.,.,79.4µM*,.,.
CN=c1scc(C)n1/N=C/c1cc(Br)c(O)c(OC)c1,-6.6%,-5.9,-5.4%,2.3%,0.1%,i
CCCCN(c1ccccc1)c1ncnc2c1cnn2-c1ccc(Cl)cc1,-2.4%,.,.,-6.6%,.,.
O=C(O)c1cc2ncc(-c3[nH]ncc3[N+](=O)[O-])cn2n1,-9.0%,-56.2*,?,-5.6%,-7.5%,16.0%
CCN(CC)c1ccc(/C=C/c2ccnc3ccccc23)cc1,.,.,.,-10.5%,.,.
O=c1[nH]c(/C=C/c2ccc3c(c2)OCO3)c([N+](=O)[O-])c(=O)[nH]1,-1.4%,.,.,.,-3.2%,i
CCCCc1nc2c(c3c1C[C@H](C)OC3)CN(S(=O)(=O)CCCC)CC2,1.8%[12.4 µM],.,.,.,-5.3%[12.4 µM],-9.1%[11.5 µM]
O=C(c1ccco1)N1CCN(C(=O)c2cc(-c3ccccn3)nc3ccc(Cl)cc23)CC1,-6.9%,-59.3*,-34.2%,-7.6%,-8.3%,-3.3%
CC[C@H](C)C(N)C(=O)O (some centres not stated),0.8%,.,.,.,2.7%,-4.3%
O=C1NC(=S)SC1=Cc1ccccc1Cl,.,-79.4*,-33.7%,-9.4%,.,.
N/C(=N\OC(=O)Cc1cccs1)c1ccccc1,-13.4%,-60.6*,-25.3%,-19.0%,-2.6%,i
Cc1ccc(S(=O)(=O)N2CCN(c3nc(-c4ccc(CN5CCNCC5)s4)nc4ccccc34)CC2)cc1,.,.,.,0.5%,.,.
COc1ccccc1NC(=O)Cn1c(=O)n(-c2cccc(C(C)=O)c2)c(=O)c2c3c(sc21)CN(C(C)=O)CC3,-7.7%,.,.,-5.2%,.,.
C=CCNc1oc(-c2cccc(Br)c2)nc1C#N,.,.,.,.,-1.9%,.
O=C(Nc1nc2c(F)cccc2s1)c1ccc2c(c1)OCCO2,1.0%,.,.,-23.6%,.,.
C/C(=C\C=C(C#N)C#N)c1cc(C#N)c(N)o1,?,?,89.1µM*,56.2µM*,?,14.1µM*
CCOC(=O)c1ccc(NC(=O)CN2C(=O)c3cccnc3Oc3ccc(Cl)cc32)cc1,-21.2%,.,.,-18.7%,.,.
Cn1cc(C(c2ccccc2OCC(=O)O)c2cn(C)c3ccccc23)c2ccccc21,-2.5%,-53.1*,79.4µM*,-11.2%,34.3%,.
COCCN(CC(=O)Nc1cccc(C)c1C)C(=O)c1cc2c(s1)CCC2,.,?,1.4%[11.6 µM],7.0%,15µM*,.
SMILES,BLM helicase inh,PI5P4K alpha inh,WRN helicase inh,FEN1 inhibitor,APE1 inh,RECQ1 inh
CC(=O)c1ccc(NC(=O)CSC2=Nc3ccccc3N=C(c3ccc(F)cc3)C2)cc1,0.2%,.,.,-15.5%,.,.
NC(=O)N=Nc1c(O)[nH]c2ccc([N+](=O)[O-])cc12,-22.4%,-0.5,-29.4%,-29.3%,-10.1%,-8.3%
O=C(CN1C(=O)/C(=C2\SC(=S)N(CCS(=O)(=O)O)C2=O)c2ccccc21)Nc1cccc(Br)c1,-14.9%,-97.3*,89.1µM*,?,6.7µM*,.
Nc1ccc(Cc2ccc(C=O)cc2)cc1,.,.,.,3.9%,.,.
Cc1cnc2c(C)cccc2c1C,.,.,.,-1.0%,.,.
S=C(SSC(=S)N1CCOCC1)N1CCOCC1,.,-88.1*,0.2%[57.1 µM],.,.,.
COc1cc(/C=N/NC(=O)c2sc(N)c(C#N)c2C)ccc1O,-5.4%,-83.8*,?,-18.4%,11.4%,i
CCN(CC)CCNC(=O)c1sc2nc(C)cc(C)c2c1-n1cccc1,-7.5%,.,.,1.4%,.,.
Cc1cc(C)nc(SCC(=O)NN=C2CCCC2)n1,-3.4%,-50.2*,4.5%,?,4.0%,-11.5%
Cc1[nH][nH]c(=O)c1C(c1ccc(-c2cccc(Cl)c2)o1)c1c(C)[nH][nH]c1=O,?,-15.3,-30.4%,-17.1%,10.7%,10.7%
O=C(C=C1SCCS1)/C=C/c1ccco1,?,-56.8*,?,-13.4%,?,-4.5%
O=C1NN=C(CSc2n[nH]c(=S)s2)CS1,-2.2%,-55.4*,12.8%,-2.9%,0.5%,5.4%
Nc1ccc2c(c1)C/C(=C/c1ccco1)C2=O,?,-74.1*,-34.4%,-23.8%,?,-25.2%
CN(C)CCN1C(=O)c2cccc3cc([N+](=O)[O-])cc(c23)C1=O,.,18.4,-20.6%,20µM*,.,.
Cc1ccc(/C=N/NC(=O)c2nnn(-c3nonc3N)c2CSc2ccccc2)o1,-10.9%,-14.4,-13.6%,-0.7%,-8.3%,.
Cc1noc(C)c1C(=O)OCC(=O)c1c[nH]c2ccccc12,-4.0%,-9.9,-11.1%,-19.6%,-1.4%,i
CCOc1ccc2c(c1)c(=O)c(C(=O)c1ccccc1)cn2Cc1ccccc1,-6.1%,.,.,6.4%,.,.
O=S1(=O)CCO[C@H]2CCCC[C@@H]2N1Cc1ccc(Cl)cc1,.,.,.,-14.8%,.,.
Cc1ccc2c(c1)N(C)/C(=C/c1cccc[n+]1CCO)S2,3.8%,1.2,-1.7%,-21.3%,4.3%,.
[O-][n+]1cccc2cccc(O)c21,.,-1.2,-1.8%[11.6 µM],?,.,.
Cc1c(Cl)cccc1N1C(N)=C(C#N)C(c2cc(CN3CCOCC3)cs2)C2=C1CCCC2=O (configuration not stated),0.2%,.,.,10.3%,.,.
CNc1ncnc2ccc(-c3ccc4c(c3)OCO4)cc12,-3.2%,.,.,.,-10.2%,-2.3%
Cn1nc(-c2ccc(Cl)cc2)nc2c(=O)n(C)c(=O)nc1-2,5.62µM*,.,.,-21.2%,?,1.58µM*
CCCCN(CC)C(=O)CSc1nc2n[nH]c(C)c2c(=N)n1-c1cccc(Cl)c1,0.3%,.,.,-3.0%,.,.
